Screening data from PubChem BioAssay.
DT40 TDP1 no CPT: qHTS for Inhibitors of human tyrosyl-DNA phosphodiesterase 1 (TDP1): qHTS in cells in absence of CPT | hit rate 15% among 420,000 | DT40 Tdp1-/- hTDP1 cells, no CPT, ATP luminescence, 48 h | Potency, µM (series often up to 46.2 µM), without a hit: at the top dose activity change, negative = growth inhibition, actives largely listed as inhibitors; also: potency is read from the fitted curve at half-maximal effect; nearly all actives have a fitted effect of over 55% in size
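Readout: luminescence from CellTiter-Glo after 30 min in the dark at RT. Cells: DT40 Tdp1-/- with stable hTDP1, 400/well. Exposure: compounds alone, ≥48 hr, 37 °C.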
12-LOX inh: inhibitors of human 12S-lipoxygenase ALOX12. purified 12hLO, xylenol orange hydroperoxide absorbance. Potency, µM (highest dose often 108 µM), without a hit: top-dose activity change, negative = inhibition, actives largely listed as inhibitors. hit rate 1.1% among 580,000; also: potency is read from the fitted curve at half-maximal effect
Target sequence (P18054 whole entry, looked up): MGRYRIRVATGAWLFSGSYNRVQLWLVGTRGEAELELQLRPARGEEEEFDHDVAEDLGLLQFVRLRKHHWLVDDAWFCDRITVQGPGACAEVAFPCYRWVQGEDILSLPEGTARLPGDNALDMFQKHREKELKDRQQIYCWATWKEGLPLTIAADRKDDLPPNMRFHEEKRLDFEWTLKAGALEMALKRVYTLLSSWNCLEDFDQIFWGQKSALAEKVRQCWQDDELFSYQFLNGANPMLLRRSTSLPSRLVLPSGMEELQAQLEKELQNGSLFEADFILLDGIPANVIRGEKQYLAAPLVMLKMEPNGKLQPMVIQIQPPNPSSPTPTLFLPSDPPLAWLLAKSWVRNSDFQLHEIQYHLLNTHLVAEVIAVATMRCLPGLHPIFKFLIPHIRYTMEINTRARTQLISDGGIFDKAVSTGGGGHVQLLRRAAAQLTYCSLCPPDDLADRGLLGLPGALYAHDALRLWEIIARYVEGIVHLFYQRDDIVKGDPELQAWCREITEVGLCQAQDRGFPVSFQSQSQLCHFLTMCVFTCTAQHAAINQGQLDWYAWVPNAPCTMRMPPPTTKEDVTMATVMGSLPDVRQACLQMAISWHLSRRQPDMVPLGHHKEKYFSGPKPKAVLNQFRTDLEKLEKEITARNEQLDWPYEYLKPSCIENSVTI
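Purified human 12hLO at 150 nM in 25 mM Hepes, 0.01% Triton X-100, pH 7.0, preincubated 15 min at room temperature with compound. Reaction started with 40 uM arachidonic acid, 30 min at room temperature. Hydroperoxide measured by Fe-xylenol orange, 573/405 nm absorbance ratio.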
TDP1 cell CPT: DT40-hTDP1 cell growth loss with CPT; chicken DT40 Tdp1-/-;hTDP1 cells + 20 nM CPT, ATP luminescence, 48 h; hit rate 12% among 420,000; Potency, µM (doses to about 46.2 µM), inactives show top-dose activity change, negative = growth inhibition, most hits filed as inhibitors; also: potency is read from the fitted curve at half-maximal effect; nearly all actives have a fitted effect of over 55% in size
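Chicken DT40 Tdp1-/- cells stably complemented with human TDP1 were seeded at 400 cells/well in medium containing 20 nM camptothecin, exposed to pin-transferred compounds, and grown at 37 °C for at least 48 hr. Viability was read as ATP luminescence.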
HT1080 IDH1KD tx: toxicity to HT-1080 IDH1 knockdown cells (counter line) | HT-1080 IDH1 knockdown viability, ATP luminescence, 48 h | Potency, µM (doses to about 46.1 µM), without a hit: top-dose activity, negative = toxicity, most hits filed as cytotoxic | hit rate 2% among 360,000;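 also: potency is read from the fitted curve at half-maximal effect; 0% = DMSO wells and -100% = cell-free medium wells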
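Luminescent ATP read-out (CellTiter-Glo, 10 min at room temperature) after 48 h compound exposure at 37 °C gave viability of IDH1-knockdown HT-1080 cells. Activity was normalised to DMSO and cell-free wells, then fitted as concentration-response curves.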
IL-1B inflam inh: inflammasome signaling inhibition, IL-1 beta readout; THP-1 LPS/ATP IL-1B secretion, AlphaLISA, 16 h; stronger effect = lower value; activity change, % at 57.5 µM; hit rate 4.7% among 360,000; in the data active = activity change below about -50%; inconclusive = mostly about -30% to -49%
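Secreted IL-1B measured by AlphaLISA bead assay after 16 h compound exposure of THP-1 cells; compounds (final up to 57.5 uM) added 1 h before LPS (250 ng/mL) and ATP (1.25 mM) stimulation; lower signal means less secretion.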
HT1080-NT tox: kills 2HG-producing HT-1080-NT fibrosarcoma cells. HT-1080-NT fibrosarcoma viability, CellTiter-Glo ATP luminescence, 48 h. Potency, µM (highest dose often 46.1 µM), for the others: at the highest dose activity, negative = less viability, hits mostly cytotoxic. hit rate 1.6% among 360,000. AID 686970;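 also: NT is the 2HG producing partner of a matched IDH1 knockdown line; potency is read from the fitted curve at half-maximal effect; 0% = DMSO-treated cells and -100% = media-only wells without cells; nearly all actives have a fitted effect of over 55% in size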
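750 cells/well, RPMI + 5% FBS; 2 h settle, compound pin-transfer, 48 h at 37 degrees C. CellTiter-Glo 10 min RT, luminescence. Normalized to DMSO and media-only wells.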
Starred values were filed as active, the others as inactive; ? = inconclusive; / = no result given; [ ] = remark or other dose. The full list was thinned out, with hits kept by preference. Unless noted, calls follow the shape of the dose curve; as a rule, active = well fitted curve in the direction sought with a large enough effect; inconclusive = small, poorly fitted or top-dose-only effect, or another doubt; inactive = no such curve, though single readings can be large; an effect the other way counts as inactive or inconclusive. Unless noted, % is scaled to controls: 0 for no effect and ±100 for the full control effect.

SMILES	DT40 TDP1 no CPT	12-LOX inh	TDP1 cell CPT	HT1080 IDH1KD tx	IL-1B inflam inh	HT1080-NT tox
COc1ccc(C(C)=O)cc1CSCc1coc(-c2ccc(C)cc2C)n1	/	-37%	/	/	/	/
CC(C)n1cc(-c2cc(C(=O)N3CCC(C)(C)C3)c3ccc(F)cc3n2)cn1	/	2%	/	/	/	/
CCS(=O)(=O)N1CCCOCCNC(=O)[C@@H]2CCC[C@@H]21	/	48%	/	/	/	/
CC(=O)Nc1cccc(C(=O)/C=C/c2ccc(/C=C/C(=O)c3cccc(NC(C)=O)c3)cc2)c1	/	13%	/	/	/	/
CCn1c(COc2ccc(=O)n(-c3ccccc3)n2)nnc1SCc1ccccc1C	?	0%	16µM*	0%	-8	0%
O=C(Nc1cccnc1)c1ccccc1-c1ccccc1	14%	-5%	?	12%	19	-1%
Cc1cc(C)cc(C(O)c2ncc(-c3cccc(C(F)(F)F)c3)[nH]2)c1 (stereo not drawn)	?	?	?	?	-9	?
COc1ccc2nc(C[C@@H]3C[C@@H](C(C)C)[C@H](CN(Cc4ccccc4F)Cc4ccccc4F)C=C3C)[nH]c2c1	/	-10%	/	/	/	/
O=C(c1ccc(Nc2nc3ccccc3n3nnnc23)cc1)N1CCN(c2cccc(C(F)(F)F)c2)CC1	18µM*	0%	?	/	/	/
O=C(Cc1cccc(NC(=O)C2CCCN(C(=O)CCc3ccccc3)C2)c1)Nc1cccc(C(=O)N2CCCCC2)c1 (stereo not drawn)	21µM*	1%	16µM*	0%	-21	-3%
c1ccc(-c2nnc3n2N=C(c2ccc4c(c2)OCO4)CS3)nc1	-8%	-7%	5%	4%	-21	12%
Cc1cccc(N2CCN(C(=O)CCn3c(=S)[nH]c4cc5c(cc4c3=O)OCO5)CC2C)c1 (stereo not drawn)	23µM*	2%	16µM*	1%	0	-8%
ONC(=NCc1ccccc1)c1ccccc1	-15%	0%	-3%	0%	10	8%
Fc1ccc2c(c1)nc1n2[C@@H](CNC2CCCCC2)COC1	/	16%[176 µM]	/	/	/	/
Cc1ccc(Nc2cc(C)nc3c(C)c(C)cc([N+](=O)[O-])c23)cc1	/	15%	/	/	/	/
COc1cc2c(cc1OC)C(COc1ccc3c(C)cc(=O)oc3c1)N(C(=O)c1ccco1)CC2 (stereo not drawn)	21µM*	-25%	?	6%	-7	-7%
CC(C)C(NC(=O)Nc1ccc(F)cc1)C(=O)N(C)C (stereo not drawn)	/	49%	/	/	/	/
COc1ccc(CC(=O)NC2CCN(c3cc(-c4ccc(F)cc4)[nH]n3)CC2)cc1OC	/	36%	/	/	/	/
Cc1ccc(S(=O)(=O)N2CCN(c3nc(-n4ccnn4)nc4ccccc34)CC2)cc1	16µM*	/	13µM*	12%	/	20%
CCCCN(C)C(=O)Cn1c(C2CC(=O)N(c3cccc(OC)c3)C2)nc2ccccc21 (stereo not drawn)	/	-6%	/	/	/	/
CCNC(=O)/C(C#N)=C/c1c(N(Cc2ccccc2)Cc2ccccc2)nc2ccccn2c1=O	?	-6%	?	?	-55*	23µM*
CC(C)c1ccc(/C=N/NC(=O)c2cccc(Cl)c2)cc1	5.8µM*	16%	10µM*	21µM*	-15	23µM*
CC(NC(=O)c1ccc(Cl)cc1)C12CC3CC(CC(C3)C1)C2 (stereo not drawn)	/	3%	/	/	/	/
Cc1c(Cl)cccc1N1CC(c2nc3ccccc3n2C(C)C)CC1=O (stereo not drawn)	/	-16%	/	/	/	/
CCN(CC)c1ccc(NC(=O)c2sc3nc(-c4ccccc4)cn3c2C)cc1	5.2µM*	?	3.7µM*	/	/	/
SMILES	DT40 TDP1 no CPT	12-LOX inh	TDP1 cell CPT	HT1080 IDH1KD tx	IL-1B inflam inh	HT1080-NT tox
O=C(Cc1ccsc1)NC1CCCN(c2cc(-c3ccccc3)[nH]n2)C1 (stereo not drawn)	/	5%	/	/	/	/
COc1ccc(CCNC(=O)c2ccc3c(c2)N(Cc2cccc(C)c2)C(=O)c2ccccc2S3(=O)=O)cc1OC	12µM*	0%	8.2µM*	/	/	/
N=C(N)SCc1cccc(F)c1	/	-1%	/	/	/	/
CCc1ccc(CN(Cc2ccco2)C(=O)c2cc(-c3ccc(Cl)cc3)on2)cc1	15µM*	-17%	?	/	/	/
CC(O)(c1cccc(F)c1)c1nc(-c2ccc(S(C)(=O)=O)cc2)cs1 (stereo not drawn)	13µM*	-18%	16µM*	-21%	7	-9%
Cc1ccc(Nc2nc(N)nc(CC#N)n2)cc1	15%	22%	0%	7.1µM*	-9	13µM*
CCN1C=CC2=C(C#N)C(N)C(C#N)(C#N)C(c3ccccc3C(F)(F)F)C2C1 (stereo not drawn)	23µM*	296%	?	-10%	-8	-4%
COc1cccc(-c2nc(-c3nnn4c3COC(c3ccc(Cl)cc3)C4)no2)c1OC (stereo not drawn)	/	-17%	/	/	/	/
NC(=O)c1nsc(C(=O)N(c2cccc(O)c2)C(C(=O)NC2CCCC2)c2ccc(Cl)cc2)c1N (stereo not drawn)	?	-31%	4%	-4%	-1	-10%
Clc1ccc(CNC[C@H]2Cn3c(-c4cccc(Cl)c4)cnc3CO2)cc1	/	-43%[176 µM]	/	/	/	/
O=C(Cc1ccc([N+](=O)[O-])cc1)NCc1ccccn1	2.9µM*	7%	4.6µM*	0%	27	13%
O=[N+]([O-])c1ccc(/C=N/Nc2cc(Cl)nc(-c3ccccc3)n2)cc1	?	251%	?	19%	-1	13%
CCOC(=O)[C@]12CCCC=C1N(Cc1cccc3ccccc13)C(=O)[C@H](CC(=O)NCc1ccc(C)o1)C2	?	3%	?	?	-2	?
N#CCC(=O)Nc1ncc(Cc2ccccc2Cl)s1	-20%	0%	-11%	-30%	-6	-7%
CC1(c2cccnc2)N(CC2CC2)C(=O)OC12CCN(C(=O)c1cccc(O)c1)CC2 (stereo not drawn)	/	15%[176 µM]	/	/	/	/
Cc1cc(O)ccc1Nc1nc(-c2cccs2)cs1	-6%	?	-5%	?	-84*	-22%
Cc1ccccc1NC(=O)CNc1nc(Nc2ccccc2)nc(Nc2ccccc2)n1	/	16µM*	/	/	/	/
COc1ccc(-c2cc(C(F)(F)F)n3nc(C(=O)N4CCN(C(=O)c5ccco5)CC4)cc3n2)cc1	21µM*	-23%	15µM*	7%	-15	16%
CCCOc1ccc(C(=O)Nc2ccc(S(=O)(=O)NC3=NCCCCC3)cc2)cc1	21µM*	-11%	13µM*	-24%	-6	-17%
Cc1ccccc1C(=O)Nc1sc2c(c1C(=O)N1CCCCC1)CCC(C)C2 (stereo not drawn)	?	-24%	18µM*	/	/	/
